# In PubChem BioAssay AID1159580 (chemical genetic matrix, 2015):
# In all, about 5,500 compounds went through this assay and about 2,000 (36%) were called active. Another 18% or so got no clear call; they are omitted. This is one part of the list. Values without a mark were called inactive. Cut-off read from the data, not from the text of the source: active = normalized growth mostly below about 0.91 (no sharp cut-off); inconclusive = no clear call, values can overlap the other calls; inactive = mostly above about 0.92.
# Experiment: chemical genetic growth profiling, strain panel (AID 1159580);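 note: tested at 20 µM; growth read once vehicle control cultures reached saturation at 30 °C; 1 = growth at the plate median or of vehicle wells; lower values mean less growth of the strain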
# Conditions: growth OD
smiles,measurement,setting,value
O=C(COc1ccc2c(c1)OCO2)N1CCN(c2ncc(C(F)(F)F)cc2Cl)CC1,normalized growth,"S. cerevisiae deletion strains, locus YAL013W, strain DEP1, active compounds read low",0.993
same,normalized growth,"S. cerevisiae deletion strains, locus YBR229C, strain ROT2, active compounds read low",1
same,normalized growth,"S. cerevisiae deletion strains, locus YCL061C, strain MRC1, active compounds read low",0.983
same,normalized growth,"S. cerevisiae deletion strains, locus YDL101C, strain DUN1, active compounds read low",1.03
same,normalized growth,"S. cerevisiae deletion strains, locus YDR150W, strain NUM1, active compounds read low",0.997
same,normalized growth,"S. cerevisiae deletion strains, locus YEL061C, strain CIN8, active compounds read low",0.948
same,normalized growth,"S. cerevisiae deletion strains, locus YGR078C, strain PAC10, active compounds read low",0.996
same,normalized growth,"S. cerevisiae deletion strains, locus YHR030C, strain SLT2, active compounds read low",0.55 (active)
same,normalized growth,"S. cerevisiae deletion strains, locus YHR087W, strain rtc3, active compounds read low",0.977
same,normalized growth,"S. cerevisiae deletion strains, locus YJL187C, strain SWE1, active compounds read low",1
same,normalized growth,"S. cerevisiae deletion strains, locus YJR043C, strain POL32, active compounds read low",1.03
same,normalized growth,"S. cerevisiae deletion strains, locus YJR075W, strain HOC1, active compounds read low",0.984
same,normalized growth,"S. cerevisiae deletion strains, locus YKL190W, strain CNB1, active compounds read low",0.963
same,normalized growth,"S. cerevisiae deletion strains, locus YLR039C, strain RIC1, active compounds read low",0.876
same,normalized growth,"S. cerevisiae deletion strains, locus YLR058C, strain SHM2 (second series), active compounds read low",0.998
same,normalized growth,"S. cerevisiae deletion strains, locus YLR085C, strain ARP6, active compounds read low",0.7 (active)
same,normalized growth,"S. cerevisiae deletion strains, locus YLR262C, strain YPT6, active compounds read low",0.885
same,normalized growth,"S. cerevisiae deletion strains, locus YML094W, strain GIM5, active compounds read low",0.964
same,normalized growth,"S. cerevisiae deletion strains, locus YMR219W, strain ESC1, active compounds read low",0.994
same,normalized growth,"S. cerevisiae deletion strains, locus YMR263W, strain SAP30, active compounds read low",1.01
same,normalized growth,"S. cerevisiae deletion strains, locus YMR307W, strain GAS1, active compounds read low",0.791
same,normalized growth,"S. cerevisiae deletion strains, locus YNL153C, strain GIM3, active compounds read low",0.978
same,normalized growth,"S. cerevisiae deletion strains, locus YNL298W, strain CLA4 (second series), active compounds read low",0.944
same,normalized growth,"S. cerevisiae deletion strains, locus YNL322C, strain KRE1, active compounds read low",0.987
same,normalized growth,"S. cerevisiae deletion strains, locus YNR030W, strain Alg12, active compounds read low",0.92
same,normalized growth,"S. cerevisiae deletion strains, locus YOL006C, strain TOP1, active compounds read low",0.999
same,normalized growth,"S. cerevisiae deletion strains, locus YPL055C, strain LGE1, active compounds read low",1.03
same,normalized growth,"S. cerevisiae deletion strains, locus YPL241C, strain CIN2, active compounds read low",1.06
same,normalized growth,"S. cerevisiae deletion strains, locus YPR135W, strain CTF4, active compounds read low",0.802
same,normalized growth,"S. cerevisiae strains, strain wild type, active compounds read low",0.985
